Test results as given in PubChem BioAssay (NCI).
This is part of a sample that, as a whole, favours compounds with a hit. Of some 79,000 tested, about 15% had one in any assay. Activity calls are given as the source filed them. No stated cut-off is given here; in the data, active means growth inhibition above about 70%; inactive means the rest.

Experiments:
[1] = NCI Yeast Anticancer Drug Screen. Data for the rad50 strain (AID 155);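 further: 0% = growth of vehicle-only cultures of the same strain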; details: S. cerevisiae rad50 strain growth inhibition; at 50.0 µM; stronger effect = higher value
Summary of the method: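 Genetically altered yeast (DNA repair pathway); compound treatment; growth inhibition vs vehicle ctrl.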

[2] = NCI Yeast Anticancer Drug Screen. Data for the mec2-1 strain (AID 157); details: S. cerevisiae mec2-1 strain, at 50.0 µM, stronger effect = higher value
Summary of the method: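 Each compound was tested on mec2-1 yeast, a strain altered in DNA damage repair or cell cycle control. Growth inhibition is reported relative to vehicle.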

[3] = NCI Yeast Anticancer Drug Screen. Data for the sgs1 mgt1 strain (AID 161);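 further: 0% = growth of cultures given vehicle only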; details: S. cerevisiae sgs1 mgt1 strain, at 50.0 µM, stronger effect = higher value
Summary of the method: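 Inhibition of yeast growth, normalised to vehicle-treated controls, is reported for a strain bearing genetic alterations in DNA damage repair.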

[4] = NCI Yeast Anticancer Drug Screen. Data for the cln2 rad14 strain (AID 165);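 further: 0% = growth equal to vehicle treated cultures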; details: S. cerevisiae cln2 rad14 strain, at 50.0 µM, stronger effect = higher value
Summary of the method: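 Test compounds were added to cln2 rad14 yeast cultures; inhibition of growth was then determined by comparison with vehicle treatment.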

[5] = NCI Yeast Anticancer Drug Screen. Data for the bub3 strain (AID 167); details: S. cerevisiae bub3 mutant strain, at 50.0 µM, stronger effect = higher value
Summary of the method: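 Yeast carrying a defined mutation is treated with each compound, and growth is compared with that of vehicle-exposed cells to give inhibition.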

[6] = NCI Yeast Anticancer Drug Screen. Data for the mlh1 rad18 strain (AID 175); details: S. cerevisiae mlh1 rad18 strain growth inhibition; at 50.0 µM; stronger effect = higher value
Summary of the method: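 Inhibition values reflect reduced growth of mutant yeast versus vehicle-treated controls following compound exposure; the mutations affect DNA damage repair.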

Measured: growth inhibition

CC(=O)CC(=O)NCC#N
inactive: [1] 27.9% | [2] 15.8% | [3] 23.9% | [4] 25.6% | [5] 11.8% | [6] 24.6%

O=C(CN1C(=O)c2ccccc2C1=O)NC(Cc1ccccc1)C(=O)O (stereo unspecified)
inactive: [1] 7.85% | [2] -6.9% | [3] -16.9% | [4] -12.5% | [5] 10.1% | [6] -9.65%

NCC(N)=O
inactive: [1] -1.6% | [2] -14.2% | [3] -29% | [4] -35% | [5] -36.2% | [6] 4.1%

N#CCCN(Cc1ccccc1)C(=S)Nc1cccc(C(F)(F)F)c1
inactive: [2] 53%
active: [1] 75.8% | [3] 85.2% | [4] 81.5% | [5] 70.1% | [6] 78%

COc1cccc(-c2nc(-c3cnccn3)n(C3OC(CO)C(O)C3O)n2)c1 (stereo unspecified)
inactive: [1] -16.4% | [2] -22.4% | [3] -12.8% | [4] 11.6% | [5] -45% | [6] -22.6%

CC(CS(=O)(=O)Cc1ccccc1)C(N)=O (stereo unspecified)
inactive: [1] -4.8% | [2] 38.1% | [3] 14.3% | [4] 30.1% | [5] -9.95% | [6] -17.1%

O=C(NCCNCCCNC(=O)c1cc(-c2ccccc2)nc2ccccc12)c1cccc(OCc2ccccc2)c1OCc1ccccc1
active: [1] 86.3% | [2] 90.9% | [3] 90.3% | [4] 87.5% | [5] 89.2% | [6] 85.8%

COc1ccc(CC2c3cc(OC)c(OC)cc3CCN2C(=O)OCc2ccccc2)cc1OC (stereo unspecified)
inactive: [1] 25.3% | [2] -4.1% | [3] 2.35% | [4] 19.6% | [5] 8.65% | [6] 12.1%

COc1ccc(C(C)c2cc3c(cc2OC)OCO3)cc1 (stereo unspecified)
inactive: [1] 9.25% | [2] -32.6% | [3] 15.2% | [4] 3.35% | [5] 3% | [6] 10.9%

CC(=O)OCC1OC(n2c(Br)nc3c(N)ncnc32)C(O)C1O (stereo unspecified)
inactive: [1] -3.35% | [2] -4.5% | [3] -16.4% | [4] -12.2% | [5] -0.7% | [6] -29.4%

O=C(Nc1c(C(=O)NC2CCCCC2)[nH]c(=O)[nH]c1=O)c1ccc(Cl)cc1
inactive: [1] -18.8% | [2] -1.35% | [3] -19.4% | [4] 2.85% | [5] -0.25% | [6] 5.5%

O=NNc1ccnc(-c2cc(NN=O)ccn2)c1
inactive: [1] 22.2% | [2] 16.4% | [3] 6.3% | [4] -0.9% | [5] -12.5% | [6] 34%

Nc1ccc(-c2nc3ccccc3[nH]2)cc1
inactive: [1] -2.55% | [2] 17.8% | [3] 3.1% | [4] 9% | [5] 18.9% | [6] -0.8%

CCOc1c(N=Nc2ccc([N+](=O)[O-])cc2)c(C)nn1C(N)=S
inactive: [1] -8% | [2] 8.05% | [3] 15.3% | [4] -27.4% | [5] 13.1% | [6] 15.9%

CO/N=C\c1cc[n+](C)cc1
inactive: [1] 11.7% | [2] 24.6% | [3] 18.9% | [4] 30.7% | [5] 55% | [6] 19.2%

Nc1cnc2ccccc2c1
inactive: [1] 10.2% | [2] 1.25% | [3] -8.45% | [4] -46.5% | [5] 11.8% | [6] -4.1%

Cc1ccc(/C(O)=C/C(=O)C(=O)NN=C(c2ccccc2)c2ccccc2)cc1
inactive: [1] 5.9% | [2] -11.9% | [3] 26.8% | [4] 4.85% | [5] 20.3% | [6] -1.85%

CCCCCCCCn1nnnc1N
inactive: [1] -1.1% | [2] 21% | [3] 1.45% | [4] 0.5% | [5] 20.7% | [6] 8.1%

CN(C)c1nc(OC2C(C(O)CO)OC3OC(C)(C)OC32)nc(N(C)C)n1 (stereo unspecified)
inactive: [1] 31.1% | [2] -11.7% | [3] 6.15% | [4] 18% | [5] -1.05% | [6] -0.65%

Cc1nc2ccccc2n1CCC(N)=O
inactive: [1] 24.6% | [2] -2.1% | [3] 6.1% | [4] 12.3% | [5] -26.9% | [6] -2.35%

CCOC(=O)C(C)C(=O)C(C)C (stereo unspecified)
inactive: [1] -1.65% | [2] 0.5% | [3] 0.75% | [4] -11.8% | [5] 13.7% | [6] -9.35%

COC(=O)C1CC=CCCC1=O (stereo unspecified)
inactive: [1] -3.8% | [2] -10.8% | [3] 23.7% | [4] 12.2% | [5] 43.7% | [6] 5.65%

COC1OC2COC(c3ccccc3)OC2C(OC)C1OC(=O)c1ccccc1 (stereo unspecified)
inactive: [1] -3.05% | [2] 0.85% | [3] -14.1% | [4] -37.6% | [5] -2.05% | [6] 7.55%

O=[N+]([O-])C(Cl)C(Cl)C(Cl)=C(Cl)Cl (stereo unspecified)
inactive: [1] 23.9% | [2] 17.1% | [3] 51% | [4] 35.8% | [5] 60.8% | [6] 52.2%

CC(=O)c1cc(C(C)(C)C)ccc1O
inactive: [1] 17.8% | [2] 4.8% | [3] 7.8% | [4] 9.65% | [5] 26.1% | [6] 12.8%

COc1ccc(OC)c2c(=O)cc(C)oc12
inactive: [1] -15.7% | [2] -7.8% | [3] -16.3% | [4] -3.4% | [5] -7.65% | [6] -10.4%

O=C(/C=C/c1ccc(O)c(O)c1)OC1C[C@@](O)(C(=O)O)C[C@@H](O)[C@H]1OC(=O)/C=C/c1ccc(O)c(O)c1 (stereo partly specified)
inactive: [1] 17.8% | [2] -14.1% | [3] 21.1% | [4] -2.95% | [5] -6% | [6] 25.9%

N#CC1=C(N)N(c2ccccc2)C(c2ccccc2)C1(C#N)C#N (stereo unspecified)
inactive: [1] 6.45% | [2] 14.2% | [3] -8.3% | [4] -4.9% | [5] -22.9% | [6] -4.75%

COC(=O)C12OCC34C(CC(C(C)=O)C(C)(CC(=O)O)C3C(O)C1O)OC(=O)C(OC(=O)/C=C(\C)C(C)C)C24 (stereo unspecified)
inactive: [1] 10% | [2] 21.3% | [3] 0.15% | [4] 9% | [5] 7.6% | [6] 6.95%

Cn1cnc([N+](=O)[O-])c1Sc1nc2ccccc2[nH]1
inactive: [1] -16.4% | [2] -10.3% | [3] -12.2% | [4] 3.65% | [5] -30.6% | [6] -19.1%

O=C(O)CCC1CCCO1 (stereo unspecified)
inactive: [1] -5.4% | [2] -9.35% | [3] -9.3% | [4] 10.2% | [5] 15.3% | [6] -0.6%

COc1cc2nncc(SCc3ccc(Cl)cc3Cl)c2cc1OC
inactive: [1] 16.9% | [2] 2.9% | [3] -1.65% | [4] 23.8% | [5] 1.2% | [6] 8.25%

Cc1ccc(S(=O)(=O)Nn2c(O)c(C#N)c(-c3ccc([N+](=O)[O-])cc3)c(C#N)c2=O)cc1
inactive: [1] 4.8% | [2] 6.9% | [3] -7.9% | [4] 15.6% | [5] -13.2% | [6] -8.8%

CC(C)OC(=O)C1=C(C(=O)OC(C)C)CCCC1
inactive: [1] 4.8% | [2] 21.6% | [3] 4.4% | [4] 13.2% | [5] 3.1% | [6] 13.7%

CC[N+](CC)(CC)CCC[n+]1ccc(/C=N\O)cc1
inactive: [1] 3.1% | [2] -1.6% | [3] -16.4% | [4] -8.25% | [5] -0.8% | [6] -6.25%

CCOc1ccccc1OCC
inactive: [1] 25.1% | [2] -27.2% | [3] -25.9% | [4] 12.3% | [5] -11.2% | [6] 21.2%

O=C(NCCCCCCNC(=O)Nc1cccc(C(F)(F)F)c1)Nc1cccc(C(F)(F)F)c1
inactive: [1] -9.65% | [2] -13.7% | [3] -4.05% | [4] -19.1% | [5] 2.4% | [6] 8.8%

Clc1ccc(-c2cc(-c3cc(-c4ccc(Cl)cc4Cl)n[nH]3)[nH]n2)c(Cl)c1
inactive: [1] 14.2% | [2] 1.75% | [3] -5.3% | [4] 20.6% | [5] 9.9% | [6] 8.55%

COc1c2c(cc3nc4ccccc4nc13)CCC(C(C)(C)O)C2 (stereo unspecified)
inactive: [1] 17.9% | [2] -10.2% | [3] -3.45% | [4] 3.9% | [5] -0.7% | [6] 6.3%

COc1ccc(C2OC2C(=O)c2ccccc2)cc1 (stereo unspecified)
inactive: [1] 6.75% | [2] 0.7% | [3] 19.4% | [4] -14.2% | [5] 12.3% | [6] -1.25%

Cc1nc(N/N=C/c2ccccc2Cl)[nH]c(=O)c1CCO
inactive: [1] -18.9% | [2] -2.8% | [3] -17.4% | [4] 12.2% | [5] -30.2% | [6] 4.15%
